Values joined by “and” are separate entries in the source; they are usually repeats but may differ in a detail not shown here. Identical values can stand only once. Results filed as inconclusive are left out. Where a call stands in place of a potency, no number is given. Active and inactive are the calls of the source. Unless noted, the call rests on the fitted dose curve; in most records, active means well fitted curve in the direction sought with a large enough effect; inconclusive means small, poorly fitted or top-dose-only effect, or another doubt; inactive means no such curve, though single readings can be large; an effect the other way counts as inactive or inconclusive.
Tests used:
[1] = biological target: Calcium and integrin-binding protein 1 (Homo sapiens) (UniProt Q99828); assay: Primary qHTS for Identification of Calcium Integrin Binding Protein 1 (CIB1) Competitor (AID 1508620);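 further: GST tagged CIB1 binding a fluorescein labelled alphaIIb integrin peptide tracer; top concentration of the series differs between compounds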
Sequence of Calcium and integrin-binding protein 1 (Homo sapiens) (Q99828 whole entry, looked up): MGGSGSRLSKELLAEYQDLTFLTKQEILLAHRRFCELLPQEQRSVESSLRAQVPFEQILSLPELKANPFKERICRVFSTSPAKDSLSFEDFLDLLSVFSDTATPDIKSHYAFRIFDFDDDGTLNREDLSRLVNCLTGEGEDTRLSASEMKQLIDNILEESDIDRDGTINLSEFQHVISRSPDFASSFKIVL
Summary of the method: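 Fluorescence polarization competition: GST-tagged CIB1 (1 uM final) preincubated with compound 15 min at room temperature, then FITC-labelled alphaIIb peptide (100 nM final) added. After 15 min at room temperature, polarization read at Ex 480/Em 540.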

[2] = biological target: Cytochrome P450 2C9 (Homo sapiens) (UniProt P11712); assay: Cytochrome P450 family 2 subfamily C member 9 (CYP2C9) small molecule antagonists: luciferase biochemical (cell-free) qHTS assay (AID 1645842; active means well fitted curve in the direction sought with a large enough effect in the repeat runs; an effect the other way counts as inactive or inconclusive; further: nearly all actives have a fitted effect of over 55% in size; further: potency means the concentration at half of the fitted maximal effect)
Sequence of Cytochrome P450 2C9 (Homo sapiens) (P11712 whole entry, looked up): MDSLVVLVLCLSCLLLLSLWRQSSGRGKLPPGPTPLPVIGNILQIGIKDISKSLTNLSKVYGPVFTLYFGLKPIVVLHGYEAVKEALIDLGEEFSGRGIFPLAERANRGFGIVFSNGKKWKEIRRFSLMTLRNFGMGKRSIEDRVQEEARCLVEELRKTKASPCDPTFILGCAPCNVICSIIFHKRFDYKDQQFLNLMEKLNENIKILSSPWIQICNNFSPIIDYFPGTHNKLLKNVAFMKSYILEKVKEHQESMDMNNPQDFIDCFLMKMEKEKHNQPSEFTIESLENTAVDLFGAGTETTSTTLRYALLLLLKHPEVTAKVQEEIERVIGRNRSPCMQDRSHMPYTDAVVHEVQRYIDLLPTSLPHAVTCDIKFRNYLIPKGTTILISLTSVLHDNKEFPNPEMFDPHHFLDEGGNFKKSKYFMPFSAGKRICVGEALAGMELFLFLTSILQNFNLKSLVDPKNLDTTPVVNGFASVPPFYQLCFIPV
Summary of the method: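 P450-Glo CYP2C9 system: proluciferin substrate with enzyme in mix containing 0.4% BSA, 10 min at room temperature, then NADPH regeneration solution added and incubated 1 h at 37C. Detection reagent stopped reaction; luminescence read after 20 min as RLU.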

[3] = Primary qHTS for inhibitors of nuclear receptor binding SET domain protein 2 (NSD2) in an isogenic RCH-ACV NSD2 p.E1099K mutant (9B) (AID 1645876); further: nearly all actives have a fitted effect of over 70% in size; further: potency means the concentration at half of the fitted maximal effect
[4] = biological target: N-terminal Xaa-Pro-Lys N-methyltransferase 1 (Homo sapiens) (UniProt Q9BV86); assay: Confirmatory qHTS for Inhibitors of N-terminal methyltransferase 1 (NTMT1): MTaseGlo Assay (AID 1645874); further: nearly all actives have a fitted effect of over 65% in size; further: potency means the concentration at half of the fitted maximal effect
Sequence of N-terminal Xaa-Pro-Lys N-methyltransferase 1 (Homo sapiens) (Q9BV86 whole entry, looked up): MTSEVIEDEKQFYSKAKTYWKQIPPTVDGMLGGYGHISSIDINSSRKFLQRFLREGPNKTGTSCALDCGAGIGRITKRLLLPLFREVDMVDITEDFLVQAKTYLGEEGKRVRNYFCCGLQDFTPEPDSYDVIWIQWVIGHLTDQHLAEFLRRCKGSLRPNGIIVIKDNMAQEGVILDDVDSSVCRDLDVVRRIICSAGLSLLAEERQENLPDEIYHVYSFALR
Summary of the method: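 SPKRIA peptide at 1 uM was methylated by 125 nM NTMT1 using 100 uM SAM over 30 min at room temperature, following a 15 min compound preincubation. Product SAH was detected luminescently.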

| SMILES | Potency [1] | Potency [2] | Potency [3] | Potency [4] |
| --- | --- | --- | --- | --- |
| O=C(CN1C(=O)C2(CCCC2)NCC1c1cc(F)cc(F)c1)Nc1ccc2c(c1)CC1(C2)C(=O)Nc2ncccc21 (stereo not given) | inactive | 3.01 µM (active) | inactive | – |
| CN(C)C/C=C/C(=O)Nc1cccc(C(=O)Nc2ccc(Nc3nccc(-c4cccnc4)n3)cc2)c1 | inactive | inactive | 649 nM (active) | – |
| Cc1noc(=O)c2ccc(NC(=O)C(O)(CC(C)(C)c3cccc4c3OCC4)C(F)(F)F)cc12 (stereo not given) | inactive | inactive | – | – |
| CCOc1cc2ncc(C#N)c(Nc3ccc(F)c(Cl)c3)c2cc1NC(=O)/C=C/CN(C)C | inactive | 3.79 µM (active) | 459 nM (active) and 742 nM (active) | 1.2 µM (active) |
| COc1cc(OC)cc(C(=O)Nc2ccc(Cl)c(-c3nc4ccc(N(C)C)cc4[nH]3)c2)c1 | inactive | 1.69 µM (active) | – | – |
| Cc1c(C(=O)N2CCOc3ccc(-c4ccc(N)nc4)cc3C2)ccc(S(C)(=O)=O)c1F | inactive | inactive | 817 nM (active) and 1.32 µM (active) | – |
| CC1(C)CC(=O)C2=C(C1)NC(=S)NC2c1cccc(O)c1 (stereo not given) | inactive | 2.13 µM (active) | 728 nM (active) | – |
| Cc1cc(C)c2c(N)c(C(=O)NCc3ccc(Cl)cc3)sc2n1 | inactive | 1.9 µM (active) | – | inactive |
| Cc1cc(C)nc(NS(=O)(=O)c2ccc(NC(=S)NC(=O)COc3ccc(Br)cc3Cl)cc2)n1 | inactive | 10.7 µM (active) | inactive | – |
| O=C1CC2(CCCC2)[C@H](O)C(=O)N1CCCCN1CCN(c2ncccn2)CC1 | inactive | 10.7 µM (active) | inactive | – |
| O=C(NCc1cccc(O)c1)Nc1nc(-c2ccncc2)cs1 | inactive | 0.301 µM (active) | 9340 nM (active) | – |
| COc1ccc(C2(O)CCC(N3CC[C@@H](NC(=O)CNC(=O)c4cccc(C(F)(F)F)c4)C3)CC2)cn1 (stereo not given in full) | inactive | inactive | inactive | – |
| COc1ccc(CNC(=O)c2cc(-c3cncc(C)c3)ncc2-c2nccs2)nc1OC | inactive | 4.25 µM (active) | inactive | – |
| CC(C)(F)C[C@@H](N[C@@H](c1ccc(-c2ccc(S(C)(=O)=O)cc2)cc1)C(F)(F)F)C(=O)NC1(C#N)CC1 | inactive | 19 µM (active) | inactive | – |
| CNC(=O)c1cccc(-c2ccc3c(N4CCOC[C@@H]4C)nc(N4CCOC[C@@H]4C)nc3n2)c1 | inactive | 12 µM (active) and 10.7 µM (active) | 129 nM (active) and 326 nM (active) and 148 nM (active) | – |
| CCCC1(c2ccccc2)NC(=O)N(CC(=O)N(C)Cc2c(F)cccc2Cl)C1=O (stereo not given) | inactive | 12 µM (active) | inactive | – |
| COc1ccc(C2=N[C@@H](c3ccc(Cl)cc3)[C@@H](c3ccc(Cl)cc3)N2C(=O)N2CCNC(=O)C2)c(OC(C)C)c1 | inactive | inactive | 3650 nM (active) | – |
| O=C1N=C(N2CCOCC2)CN1c1ccc(Cl)cc1 | inactive | inactive | inactive | – |
| c1cn2cc(-c3ccc4cn[nH]c4c3)nc(Nc3ccc(N4CCOCC4)cc3)c2n1 | inactive | 0.601 µM (active) | 325 nM (active) | – |
| CC(C)(C)Nc1nc(Nc2ccc(C(N)=O)cc2)cc(N)c1C#N | inactive | 3.38 µM (active) | 3650 nM (active) | – |
| CNS(=O)(=O)c1ccccc1Nc1nc(Nc2ccc(N3CCN(C)CC3)cc2OC)ncc1Cl | inactive | 3.38 µM (active) | 578 nM (active) | – |
| C#CCN(Cc1cc2c(=O)n(C)c(CN3CCN(C)CC3)nc2cc1Cl)c1ccc(C(=O)NCc2cccnc2)cc1 | inactive | 12 µM (active) | inactive | – |
| Cc1cc(Nc2cc(N3CCN(C)CC3)nc(/C=C/c3ccccc3)n2)n[nH]1 | inactive | inactive | 728 nM (active) and 934 nM (active) | – |
| COCCN1CCN(Cc2ccc(-c3n[nH]c4c3C(=O)c3c(NC(=O)NN5CCOCC5)cccc3-4)cc2)CC1 | inactive | 2.13 µM (active) | 45.9 nM (active) and 59 nM (active) | – |
| COc1ccc(F)cc1-c1cc(NC(=O)[C@@H]2CCCNC2)ncc1Cl | inactive | 1.34 µM (active) | 64.9 nM (active) | – |
| COc1cccc(C(=O)N2CCN(C(=O)COc3cccc(C)c3)CC2)c1OC | inactive | 21.3 µM (active) | inactive | – |
| COc1cc(C(=O)NC2CCN(C)CC2)ccc1Nc1ncc2c(n1)N(C1CCCC1)CC(F)(F)C(=O)N2C | inactive | inactive | 20.5 nM (active) | – |

— PubChem BioAssay (NCATS)
